According to PMC4336329 (PLoS ONE, 2015):
In all, about 310,000 compounds went through this assay and about 14,000 (4.5%) showed an effect of 50% or more. The effect is printed as a negative number. Only a selection was taken, and strong results are over-represented in it overall.

biological target: human ether-à-go-go-related gene (hERG) potassium channel (human, UniProt Q12809); assay: primary screen, population patch clamp on CHO cells stably expressing hERG; higher = less effect of the substance
Sequence (Q12809 whole entry, looked up): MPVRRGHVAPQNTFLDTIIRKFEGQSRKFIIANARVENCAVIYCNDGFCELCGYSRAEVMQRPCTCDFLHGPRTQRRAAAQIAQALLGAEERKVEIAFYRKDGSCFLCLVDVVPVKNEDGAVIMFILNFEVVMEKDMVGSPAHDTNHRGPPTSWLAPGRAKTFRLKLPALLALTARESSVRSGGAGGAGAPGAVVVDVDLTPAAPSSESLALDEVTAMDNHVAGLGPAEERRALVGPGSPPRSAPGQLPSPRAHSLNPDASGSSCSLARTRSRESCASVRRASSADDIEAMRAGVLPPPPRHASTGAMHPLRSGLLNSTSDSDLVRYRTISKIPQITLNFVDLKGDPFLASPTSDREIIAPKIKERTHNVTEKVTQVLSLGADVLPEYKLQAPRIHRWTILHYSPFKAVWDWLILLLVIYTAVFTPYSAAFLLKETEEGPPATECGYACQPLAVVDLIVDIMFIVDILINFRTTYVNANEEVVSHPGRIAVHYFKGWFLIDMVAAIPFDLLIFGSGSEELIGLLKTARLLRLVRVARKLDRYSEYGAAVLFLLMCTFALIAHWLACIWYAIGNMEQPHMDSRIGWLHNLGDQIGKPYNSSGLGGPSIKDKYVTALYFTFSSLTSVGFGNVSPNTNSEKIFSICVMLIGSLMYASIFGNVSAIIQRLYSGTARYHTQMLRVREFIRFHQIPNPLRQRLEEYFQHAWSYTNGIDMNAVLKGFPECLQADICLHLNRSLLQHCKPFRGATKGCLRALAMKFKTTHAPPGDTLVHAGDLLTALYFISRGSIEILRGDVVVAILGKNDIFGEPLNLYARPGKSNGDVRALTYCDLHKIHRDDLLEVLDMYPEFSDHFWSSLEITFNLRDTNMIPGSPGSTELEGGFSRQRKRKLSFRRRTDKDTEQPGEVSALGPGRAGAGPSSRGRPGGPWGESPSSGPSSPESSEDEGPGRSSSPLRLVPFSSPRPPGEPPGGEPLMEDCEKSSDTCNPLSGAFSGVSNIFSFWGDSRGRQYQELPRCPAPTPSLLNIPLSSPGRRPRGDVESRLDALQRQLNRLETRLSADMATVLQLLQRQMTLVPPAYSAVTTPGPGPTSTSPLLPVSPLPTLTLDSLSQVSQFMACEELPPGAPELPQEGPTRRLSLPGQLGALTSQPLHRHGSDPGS
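Note: peak tail current of the secondary pulse compared with the same well before compound.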

SMILES | hERG current change (%, negative = inhibition) at 10uM [%]
CCCCCCCCn1c(=O)c(C(=O)OCC)c(O)c2ccccc21 | 14.5
COc1cc(Nc2c3ccccc3nc3ccccc23)cc(OC)c1OC | -63.9
O=C(Nc1ccc(F)cc1)C1CCN(S(=O)(=O)c2cccs2)CC1 | -24.4
CC1CCCCC1NC(=O)CCS(=O)(=O)c1cc2c(cc1Cl)NC(=O)CO2 (stereo not drawn) | -30.5
CCn1cc(/C=C/C(=O)Nc2ccc(C)cc2Br)cn1 | -30.7
COCCNCCCOc1ccc(Cl)cc1Br.O=C(O)C(=O)O | -42
CC(C)(C)NC(=S)NNC(=O)c1ccncc1 | 15.4
O=C(O)CC1(CC(=O)Nc2ccc(Cl)cc2C(=O)c2ccccc2)CCCC1 | 6.78
O=C(O)C1C2C=CC(C2)C1C(=O)NCc1cccs1 (stereo not drawn) | 9.44
Cc1cc2c(cc1S(=O)(=O)CCC(=O)NC1CCCCC1C)OCC(=O)N2 (stereo not drawn) | -53
COc1ccccc1CCNC(=O)CN1C(=O)NC2(CCCC2)C1=O | -9.26
COc1cc(/C=N/NC(=O)C(=O)NCC2CCCO2)cc(Cl)c1O (stereo not drawn) | 31.8
CCOc1ccc(CCNC(=O)COC(=O)c2ccc(C)s2)cc1OCC | 14.6
CCCn1c(SCc2nc(-c3cccs3)no2)nnc1-c1ccncc1 | -4.13
O=C(c1ccc2nc3ccc(Cl)cc3c(=O)n2c1)N1CCOCC1 | -55.3
Cc1nn(-c2ccccc2)c(N)c1Sc1ccccc1[N+](=O)[O-] | -26.7
COc1cccc(NC(=O)NCCN2CCCCC2)c1 | -13.7
CCc1nc(Nc2ccccc2F)c2oc3ccccc3c2n1.Cl | 6.04
COc1ccc(N2C(=O)C3CCCN3C2c2cccc(C)c2)cc1Cl (stereo not drawn) | -31.3
COC(=O)c1c(SCC(=O)Nc2ccc(C)c(C)c2)nc(=O)[nH]c1C | 2.16
COc1ccccc1C(=O)Nc1ccnn1C1CCN(CC2CC=CCC2)CC1 (stereo not drawn) | -82.3

SMILES | hERG current change (%, negative = inhibition) at 10uM [%]
COc1cc(OC)cc(C(=O)NCC(=O)OCC(=O)C(C)(C)C)c1 | 16.6
CC(=O)Nc1ccc(S(=O)(=O)NNC(=S)NCc2ccco2)cc1 | 12.1
Nc1ccccc1SC1CC(=O)N(c2ccc3c(c2)OCO3)C1=O (stereo not drawn) | 14.7
CC(C)CCN1CCN(Cc2c(F)cccc2Cl)CC1CCO (stereo not drawn) | -21.6
Cc1cc(C)nc(Nc2cccc(Cl)c2)n1.Cl | 21.8
CCOC(=O)c1cnc2c(cnn2C)c1NCCCN(C)C | -51.7
CCCCOCCCNC(=O)Cc1cccs1 | 1.1
Cc1ccc(N2CCCn3c2cc(C)c(C#N)c3=O)cc1Cl | -22.8
C=CCN=C1N[C@@H](c2ccccc2)C(C(=O)OC)=C(C)N1CC | 1.27
Cc1ccc(Oc2ccc(NC(=O)Cn3ccsc3=N)cc2)cc1.Cl | -45.1
Cc1ccc(Cn2c(=O)c3ccccc3n3c(CCC(=O)NCCN4CCOCC4)nnc23)cc1 | -19.5
Cc1cccc(C(=O)NCCCNC(=O)c2cccc(C)c2)c1 | -3.67
Cc1[nH]n(-c2ccccc2)c(=O)c1N=Nc1cccc(C(=O)O)c1 | 23.1
O=S(=O)(c1ccc(F)cc1)N1CCC(c2nc3ccccc3[nH]2)CC1 | -2.46
CCOC(=O)c1ccccc1NC(=S)N1CCC(N2CCCCC2)CC1 | -33.8
Nc1cc(=O)[nH]c(SCc2ccccc2Cl)n1 | 3.76
CCC(C(=O)OCCN(CC)CC)c1ccccc1.O=C(O)CC(O)(CC(=O)O)C(=O)O (stereo not drawn) | 4.45
CCOc1cc(C(=O)N2CCC(CC3CC(c4cccc(Br)c4)=NO3)(C(=O)NCC3CCCCC3)CC2)cc(OCC)c1OCC (stereo not drawn) | 4.14
COc1ccc(NC(=S)N(CCC(C)C)C2CCN(C(C)C)CC2)cc1Cl | -68.1
CC(C(=O)NCCCn1ccnc1)(c1ccccc1)c1ccccc1.Cl | -73.1
O=C(c1cccc(F)c1)N1CCN(S(=O)(=O)c2ccccc2)CC1 | 0.349

SMILES | hERG current change (%, negative = inhibition) at 10uM [%]
CCN1CCN(CCn2c(=S)[nH]c3ccccc3c2=O)CC1 | -10.5
CCCCOc1ccc(NC(=O)CN2CCN(C(=O)OCC)CC2)cc1.Cl | -28.6
O=C(c1ccc(F)cc1F)N1CCN(c2ccccn2)CC1 | 0.804
CC1C/C(=C/c2ccncc2)C(=O)/C(=C/c2ccncc2)C1 (stereo not drawn) | -41.9
CCOc1ccc(C2c3[nH]c4ccccc4c3CCN2C(=O)Cn2cncn2)cc1 (stereo not drawn) | -15
Cc1cnc(CN(C)Cc2c(C(=O)N3CCc4ccccc4C3)nc3ccc(Cl)cn23)[nH]1 | -62.6
O=C(COc1ccc(S(=O)(=O)N2CCOCC2)cc1)Nc1cccc([N+](=O)[O-])c1 | -39
Cc1ccc(S(=O)(=O)NC(C)(C)CN2CCC(Cc3ccccc3)CC2)cc1.O=C(O)C(=O)O | -64.8
CC1CCN(CC(=O)Nc2ccccc2C#N)CC1 | 3.06
COC(=O)c1ccc(COC(=O)C2CCN(S(=O)(=O)c3c(Cl)cccc3Cl)CC2)o1 | -7.62
COc1ccc(CC2(CO)CCN(Cc3cccc(OC)c3OC)CC2)cc1 | -60.5
Cl.O=C(c1coc2ccc(O)c(CN3CCOCC3)c12)C1CC1 | 12.3
Cn1c(SCc2cc(=O)n3cc(Br)ccc3n2)nnc1C1COc2ccccc2O1 (stereo not drawn) | -72
CC1CC(C)CN(CCCNC(=O)c2ccc3nc(N4CCOCC4)sc3c2)C1 (stereo not drawn) | -19.5
Cn1c(=O)c2[nH]c(-c3ccccc3O)nc2n(C)c1=O | 23
CCN1C(=O)/C(=C/c2cnn(CC)c2C)SC1=S | 5.73
Clc1ccc(-c2noc(CN3CCOCC3)n2)cc1 | 4.83
CCCCNC(=O)N1CCCC(N(C)CCc2ccc(OC)c(OC)c2)C1 (stereo not drawn) | -67.8
COc1ccc(NC(=O)c2ccc(S(=O)(=O)N3CCCC3)cc2)cc1OC | -158
CCOc1ccc(NC(=O)CN(C)CC(=O)NC(C)c2ccccc2)cc1OCC (stereo not drawn) | 6.58
O=C(Nc1ccc(Oc2ccccc2)cc1)C1CCN(c2ncccn2)CC1 | 0.064

SMILES | hERG current change (%, negative = inhibition) at 10uM [%]
Cc1ccccc1CC1(CO)CCCN(C(=O)Cc2c(F)ccc(F)c2F)C1 (stereo not drawn) | -0.736
O=C(NCc1cccnc1)C1CCCN(S(=O)(=O)c2ccc(Br)cc2)C1 (stereo not drawn) | -41.6
CCc1noc(C)c1C(=O)Nc1ccc(F)c(F)c1 | -15.4
C=Cc1ccc(C(=O)N2CCCC(CCC(=O)N3CCN(c4ccccn4)CC3)C2)cc1 (stereo not drawn) | -4.57
COc1ccccc1N1C(=O)CC(N2CCN(c3ccc([N+](=O)[O-])cc3)CC2)C1=O (stereo not drawn) | -68.6
O=C(Nc1cc(C(F)(F)F)ccc1N1CCOCC1)c1ccccc1F | -4.2
CC1CCN(S(=O)(=O)c2ccc3[nH]c(=O)[nH]c3c2)CC1 | -3.58
Nc1ccc(S(=O)(=O)Nc2nc(-c3ccccc3)cc(-c3ccccc3)n2)cc1 | 21.6
O=[N+]([O-])c1ccc(O)c(-c2nn[nH]n2)c1 | 1.52
O=C(CN1CCC(c2nc3ccccc3s2)CC1)N1CCCCC1 | -33.5
N#C/C(Cn1c[n+](NC(=O)Nc2ccccc2)cn1)=N/O.[Cl-] | 16.2
Cc1cc(OCc2cccc(S(=O)(=O)N3CCOCC3)c2)ccc1Cl | -9.12
O=C(CN1CCCC1c1cccs1)Nc1cccc(S(=O)(=O)N2CCCC2)c1 (stereo not drawn) | -0.843
c1ccc(-c2nc(NCCCN3CCOCC3)c3ccccc3n2)cc1 | -34.6
CCOC(=O)c1cnc(-n2nc(C)cc2C)nc1NC1CCCC1 | -26.2
CCCN(Cc1nnc(-c2ccccc2Cl)o1)C(=O)c1cccc(S(=O)(=O)N2CCOCC2)c1 | -6.05
CCOC(=O)c1cc(NCc2cccs2)ccc1N1CCOCC1 | -3.79
Cc1ccc(S(=O)(=O)N2CCCCC2)cc1C(=O)c1nccn1C | -2.56
